Records with an inconclusive call do not appear. Active and inactive are the calls of the source. Calls follow the shape of the dose curve; as a rule, active = well fitted curve in the direction sought with a large enough effect; inconclusive = small, poorly fitted or top-dose-only effect, or another doubt; inactive = no such curve, though single readings can be large; an effect the other way counts as inactive or inconclusive.
How the values were obtained:
[1] = target: Cytochrome P450 3A4 (Homo sapiens) (UniProt P08684); experiment: qHTS Assay for Inhibitors and Substrates of Cytochrome P450 3A4 (AID 884); also: series mostly up to about 57 µM; nearly all actives have a fitted effect of over 50% in size
Chain of Cytochrome P450 3A4 (Homo sapiens) (P08684 whole entry, looked up): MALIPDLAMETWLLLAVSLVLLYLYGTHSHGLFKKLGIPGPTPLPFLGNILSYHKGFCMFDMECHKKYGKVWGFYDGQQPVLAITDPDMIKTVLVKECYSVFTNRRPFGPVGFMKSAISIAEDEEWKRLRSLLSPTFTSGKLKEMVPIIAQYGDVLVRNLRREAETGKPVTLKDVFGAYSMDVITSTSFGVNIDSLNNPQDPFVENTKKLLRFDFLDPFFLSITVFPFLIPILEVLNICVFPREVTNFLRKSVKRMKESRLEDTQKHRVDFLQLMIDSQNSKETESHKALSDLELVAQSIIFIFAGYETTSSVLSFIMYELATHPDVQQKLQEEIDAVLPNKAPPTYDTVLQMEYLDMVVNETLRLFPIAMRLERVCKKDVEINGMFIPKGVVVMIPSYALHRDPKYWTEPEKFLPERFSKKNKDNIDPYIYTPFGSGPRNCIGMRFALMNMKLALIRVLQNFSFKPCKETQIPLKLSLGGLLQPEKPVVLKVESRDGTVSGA
Procedure, shortened: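 20 nM human CYP3A4 with 25 uM Luciferin-PPXE (at KM) in 200 mM KPO4, preincubated 10 min with compound; NADPH regeneration started a 60 min RT reaction. Luciferin detected by luminescence, normalized to 57 uM ketoconazole as full inhibition.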

[2] = Confirmation and Secondary Assay for Modulators of Hemoglobin Beta Chain Splicing at IVS2 654 locus (AID 910);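 also: HeLa cells stably carrying EGFP split by mutant beta-globin IVS2-654 intron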
Procedure, shortened: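 HeLa cells stably expressing EGFP interrupted by β-globin IVS2-654 intron, seeded overnight in Opti-MEM/2% FCS, then treated 2 days at 37 °C. Restored splicing read as total peak GFP intensity per well by laser scanning cytometry (488 nm excitation, 500–520 nm emission); 500 nM antisense PNA as control.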

[3] = Confirmation and Secondary Assay for Modulators of Hemoglobin Beta Chain Splicing at IVS2 705 locus (AID 930);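 also: HeLa cells stably expressing the EGFP-705 splicing reporter; GFP fluorescence per well restored by corrected splicing of the IVS2-705 intron in EGFP; series mostly up to about 46 µM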
Procedure, shortened: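 Assay measures total GFP intensity per well in HeLa EGFP-705 cells after 2 days with compound; mis-splicing normally truncates EGFP, so fluorescence indicates corrected splicing.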

[4] = target: Ubiquitin carboxyl-terminal hydrolase 1 (Homo sapiens) (UniProt O94782); experiment: Inhibitors of USP1/UAF1: Pilot qHTS (AID 504865);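 also: rhodamine fluorescence freed from ubiquitin-rhodamine substrate followed over time; top concentration of the series differs between compounds; nearly all actives have a fitted effect of over 35% in size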
Chain of Ubiquitin carboxyl-terminal hydrolase 1 (Homo sapiens) (O94782 whole entry, looked up): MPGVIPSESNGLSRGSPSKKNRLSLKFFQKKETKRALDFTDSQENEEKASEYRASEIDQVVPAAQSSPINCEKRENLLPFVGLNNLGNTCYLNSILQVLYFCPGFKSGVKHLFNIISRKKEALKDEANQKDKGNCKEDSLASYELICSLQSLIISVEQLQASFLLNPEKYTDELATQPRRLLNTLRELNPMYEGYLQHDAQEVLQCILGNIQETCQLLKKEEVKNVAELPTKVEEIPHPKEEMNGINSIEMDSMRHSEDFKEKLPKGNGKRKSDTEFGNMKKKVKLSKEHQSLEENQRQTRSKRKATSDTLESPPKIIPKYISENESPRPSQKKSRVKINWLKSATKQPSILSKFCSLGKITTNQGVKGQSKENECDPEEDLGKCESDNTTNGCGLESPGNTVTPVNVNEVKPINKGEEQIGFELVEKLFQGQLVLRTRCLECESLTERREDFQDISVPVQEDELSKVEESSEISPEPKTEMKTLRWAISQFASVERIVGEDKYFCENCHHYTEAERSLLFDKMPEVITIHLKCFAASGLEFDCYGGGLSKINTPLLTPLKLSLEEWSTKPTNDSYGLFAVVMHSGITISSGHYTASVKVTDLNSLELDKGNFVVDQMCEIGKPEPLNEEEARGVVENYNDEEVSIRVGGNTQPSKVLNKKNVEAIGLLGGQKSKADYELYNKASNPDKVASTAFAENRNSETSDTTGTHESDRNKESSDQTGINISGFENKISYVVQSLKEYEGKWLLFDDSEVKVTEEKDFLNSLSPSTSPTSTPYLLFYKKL
Procedure, shortened: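 In 50mM HEPES pH 7.8 containing 0.5mM EDTA, 1mM TCEP, 0.1 mg/ml BSA and 0.01% Tween-20, 1nM USP1/UAF1 is exposed to compound for 15 min, then Ub-Rho (150nM final) is added and fluorescence is read over time.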

Measured: Potency

CC1CC[C@]2(NC1)OC1CC3C4CC=C5CC(O)CC[C@@]5(C)C4CC[C@]3(C)C1C2C (some centres undefined)
inactive: [1] | [2] | [3] | [4]

Reference: PubChem BioAssay (NCATS)
